Assay results from the supplement of paper PMC8728848.
Shown is part of a subset that was picked to be rich in the strongest signals.

How the values were obtained:
Assay in all cases: glycan array binding signal (z-score within array); higher = stronger binding
Conditions in all cases: glycan notation: IUPAC condensed, linker removed
Fuc(a1-2)Gal = biological target: Fuc(a1-2)Gal
Outline: (§1)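 The Consortium for Functional Glycomics database supplied 3228 glycan arrays, of which those lacking an available protein sequence were dropped. The binding signal, a within-array Z-score, was averaged across arrays of the same protein sequence and across linkers. Negative scores can be read as non-binding.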

[1] = biological target: Fuc(a1-2)Gal(b1-4)GlcNAc(b1-2)Man(a1-3)[Fuc(a1-2)Gal(b1-4)GlcNAc(b1-2)Man(a1-6)]Man(b1-4)GlcNAc(b1-4)GlcNAc
Outline: as §1

[2] = biological target: Fuc(a1-2)Gal(b1-4)GlcNAc6S
Outline: as §1

[3] = biological target: Fuc(a1-2)[GalNAc(a1-3)]Gal
Outline: as §1

[4] = biological target: Fuc(a1-2)[GalNAc(a1-3)]Gal(b1-3)GalNAc(b1-3)Gal(a1-4)Gal(b1-4)Glc
Outline: as §1

[5] = biological target: Fuc(a1-2)[GalNAc(a1-3)]Gal(b1-4)GlcNAc(b1-2)Man(a1-3)[Fuc(a1-2)[GalNAc(a1-3)]Gal(b1-4)GlcNAc(b1-2)Man(a1-6)]Man(b1-4)GlcNAc(b1-4)GlcNAc
Outline: as §1

[6] = biological target: Fuc(a1-3)[Gal(b1-4)]GlcNAc(b1-3)GalNAc
Outline: as §1

[7] = biological target: Fuc(a1-3)[Gal(b1-4)]GlcNAc(b1-4)Gal(b1-4)[Fuc(a1-3)]GlcNAc(b1-4)Gal(b1-4)[Fuc(a1-3)]GlcNAc
Outline: as §1

[8] = biological target: Fuc(a1-3)[GalNAc(b1-4)]GlcNAc
Outline: as §1

[9] = biological target: Fuc(a1-3)[GalNAc(b1-4)]GlcNAc6S
Outline: as §1

[10] = biological target: Gal(a1-4)Gal(b1-4)GlcNAc(b1-3)Gal(b1-4)Glc
Outline: as §1

[11] = biological target: Gal(b1-4)GlcNAc(b1-2)Man(a1-6)[Man(a1-3)]Man(b1-4)GlcNAc(b1-4)GlcNAc
Outline: as §1

[12] = biological target: Gal(b1-4)GlcNAc(b1-3)[Gal(b1-4)GlcNAc(b1-6)]GalNAc
Outline: as §1

[13] = biological target: Gal(b1-4)GlcNAc(b1-6)Gal(b1-4)GlcNAc(b1-6)GalNAc
Outline: as §1

GalNAc4S6S(b1-4)GlcNAc = biological target: GalNAc4S6S(b1-4)GlcNAc
Outline: as §1

GalNAc6S(b1-4)GlcNAc = biological target: GalNAc6S(b1-4)GlcNAc
Outline: as §1

[14] = biological target: GlcNAc(a1-3)Gal(b1-4)GlcNAc
Outline: as §1

[15] = biological target: GlcNAc(a1-6)Gal(b1-4)GlcNAc
Outline: as §1

[16] = biological target: GlcNAc(b1-2)Man(a1-3)[GlcNAc(b1-2)Man(a1-6)]Man(b1-4)GlcNAc(b1-4)[Fuc(a1-6)]GlcNAc
Outline: as §1

[17] = biological target: GlcNAc(b1-3)Gal(b1-4)GlcNAc(b1-2)Man(a1-3)[GlcNAc(b1-3)Gal(b1-4)GlcNAc(b1-2)Man(a1-6)]Man(b1-4)GlcNAc(b1-4)[Fuc(a1-6)]GlcNAc
Outline: as §1

[18] = biological target: GlcNAc(b1-3)Gal(b1-4)GlcNAc(b1-3)Gal(b1-4)GlcNAc(b1-3)Gal(b1-4)GlcNAc(b1-3)Gal(b1-4)GlcNAc(b1-2)[GlcNAc(b1-3)Gal(b1-4)GlcNAc(b1-3)Gal(b1-4)GlcNAc(b1-3)Gal(b1-4)GlcNAc(b1-3)Gal(b1-4)GlcNAc(b1-6)]Man(a1-6)[GlcNAc(b1-3)Gal(b1-4)GlcNAc(b1-3)Gal(b1-4)GlcNAc(b1-3)Gal(b1-4)GlcNAc(b1-3)Gal(b1-4)GlcNAc(b1-2)Man(a1-3)]Man(b1-4)GlcNAc(b1-4)[Fuc(a1-6)]GlcNAc
Outline: as §1

[19] = biological target: GlcNAc(b1-3)Gal(b1-4)GlcNAc(b1-6)[GlcNAc(b1-3)]Gal(b1-4)GlcNAc
Outline: as §1

[20] = biological target: GlcNAc(b1-3)[GlcNAc(b1-6)]GlcNAc(b1-4)GlcNAc
Outline: as §1

GlcNAc(b1-4)GlcNAc = biological target: GlcNAc(b1-4)GlcNAc
Outline: as §1

[21] = biological target: Man(a1-2)Man(a1-3)[Man(a1-6)]Man(a1-6)[Man(a1-2)Man(a1-3)]Man(b1-4)GlcNAc(b1-4)GlcNAc
Outline: as §1

[22] = biological target: Man(a1-2)Man(a1-6)[Man(a1-3)]Man(a1-6)[Man(a1-2)Man(a1-2)Man(a1-3)]Man
Outline: as §1

[23] = biological target: Man(a1-2)Man(a1-6)[Man(a1-3)]Man(a1-6)[Man(a1-2)Man(a1-2)Man(a1-3)]Man(b1-4)GlcNAc(b1-4)GlcNAc
Outline: as §1

Man(a1-3)[Man(a1-6)]Man = biological target: Man(a1-3)[Man(a1-6)]Man
Outline: as §1

[24] = biological target: Man(a1-3)[Man(a1-6)]Man(a1-6)[Man(a1-2)Man(a1-3)]Man(b1-4)GlcNAc(b1-4)GlcNAc
Outline: as §1

[25] = biological target: Man(a1-3)[Man(a1-6)]Man(a1-6)[Man(a1-3)]Man
Outline: as §1

[26] = biological target: Man(a1-3)[Man(a1-6)]Man(a1-6)[Man(a1-3)]Man(b1-4)GlcNAc(b1-4)GlcNAc
Outline: as §1

[27] = biological target: Man(a1-3)[Man(a1-6)]Man(b1-4)GlcNAc(b1-4)GlcNAc
Outline: as §1

[28] = biological target: Man(a1-3)[Man(a1-6)]Man(b1-4)GlcNAc(b1-4)[Fuc(a1-6)]GlcNAc
Outline: as §1

Neu5Ac(a2-3)Gal = biological target: Neu5Ac(a2-3)Gal
Outline: as §1

[29] = biological target: Neu5Ac(a2-3)Gal(b1-3)GalNAc(b1-4)[Neu5Ac(a2-3)]Gal(b1-4)Glc
Outline: as §1

[30] = biological target: Neu5Ac(a2-3)Gal(b1-3)GlcNAc(b1-6)GalNAc
Outline: as §1

[31] = biological target: Neu5Ac(a2-3)Gal(b1-4)GlcNAc(b1-2)[Neu5Ac(a2-3)Gal(b1-4)GlcNAc(b1-6)]Man(a1-6)[Neu5Ac(a2-3)Gal(b1-4)GlcNAc(b1-2)Man(a1-3)][GlcNAc(b1-4)]Man(b1-4)GlcNAc(b1-4)GlcNAc
Outline: as §1

[32] = biological target: Neu5Ac(a2-3)Gal(b1-4)GlcNAc(b1-3)Gal(b1-4)GlcNAc(b1-3)[Neu5Ac(a2-3)Gal(b1-4)GlcNAc(b1-3)Gal(b1-4)GlcNAc(b1-6)]GalNAc
Outline: as §1

[33] = biological target: Neu5Ac(a2-3)Gal(b1-4)[Fuc(a1-3)]GlcNAc(b1-3)Gal(b1-4)GlcNAc
Outline: as §1

[34] = biological target: Neu5Ac(a2-3)Gal(b1-4)[Fuc(a1-3)]GlcNAc(b1-6)[Gal(b1-3)]GalNAc
Outline: as §1

[35] = biological target: Neu5Ac(a2-3)[Neu5Ac(a2-6)]GalNAc
Outline: as §1

[36] = biological target: Neu5Ac(a2-6)Gal(b1-4)GlcNAc(b1-2)Man(a1-3)[Man(a1-6)]Man(b1-4)GlcNAc(b1-4)GlcNAc
Outline: as §1

[37] = biological target: Neu5Ac(a2-6)Gal(b1-4)GlcNAc(b1-2)Man(a1-6)[Man(a1-3)]Man(b1-4)GlcNAc(b1-4)GlcNAc
Outline: as §1

[38] = biological target: Neu5Ac(a2-6)Gal(b1-4)GlcNAc(b1-3)Gal(b1-4)GlcNAc(b1-2)Man(a1-3)[Neu5Ac(a2-6)Gal(b1-4)GlcNAc(b1-3)Gal(b1-4)GlcNAc(b1-2)Man(a1-6)]GalNAc
Outline: as §1

[39] = biological target: Neu5Ac(a2-6)Gal(b1-4)GlcNAc(b1-3)Gal(b1-4)GlcNAc(b1-3)Gal(b1-4)GlcNAc(b1-2)Man(a1-3)[Neu5Ac(a2-6)Gal(b1-4)GlcNAc(b1-3)Gal(b1-4)GlcNAc(b1-3)Gal(b1-4)GlcNAc(b1-2)Man(a1-6)]GalNAc
Outline: as §1

[40] = biological target: Neu5Ac(a2-6)GalNAc(b1-4)GlcNAc
Outline: as §1

[41] = biological target: Neu5Ac(a2-8)Neu5Ac(a2-8)Neu5Ac(a2-3)[Gal(b1-3)GalNAc(b1-4)]Gal(b1-4)Glc
Outline: as §1

Neu5Ac(b2-6)GalNAc = biological target: Neu5Ac(b2-6)GalNAc
Outline: as §1

B1: HHA (Hippeastrum hybrid) (protein)
chain: MQQDCNLVLYDVDKPIWASNTGGLARDCHLNMQSDGNLVVYAPRNQVIWASNTQGENGNYVCILQKDRNVVIYGTARWATGTNIHGAGIVGVPGSAPQNTTAEMIKLVRKYLITK
For B1, the “glycan array binding signal (z-score)” value (Fuc(a1-2)Gal) was -0.215, the “glycan array binding signal (z-score)” value [1] was 0.036 and the “glycan array binding signal (z-score)” value [2] was -0.207. The “glycan array binding signal (z-score)” value [3] was -0.21, the “glycan array binding signal (z-score)” value [4] was -0.213 and the “glycan array binding signal (z-score)” value [5] was -0.159. For the same binder, the “glycan array binding signal (z-score)” value [6] was -0.17, the “glycan array binding signal (z-score)” value [7] was -0.255 and the “glycan array binding signal (z-score)” value [8] was -0.196. The “glycan array binding signal (z-score)” value [9] was -0.214, the “glycan array binding signal (z-score)” value [10] was -0.203 and the “glycan array binding signal (z-score)” value [11] was 3.97. For the same binder, the “glycan array binding signal (z-score)” value [12] was -0.247, the “glycan array binding signal (z-score)” value [13] was -0.191 and the “glycan array binding signal (z-score)” value (GalNAc4S6S(b1-4)GlcNAc) was -0.218. For the same binder, the “glycan array binding signal (z-score)” value (GalNAc6S(b1-4)GlcNAc) was -0.209, the “glycan array binding signal (z-score)” value [14] was -0.2 and the “glycan array binding signal (z-score)” value [15] was -0.203. For the same binder, the “glycan array binding signal (z-score)” value [16] was -0.168, the “glycan array binding signal (z-score)” value [17] was -0.147 and the “glycan array binding signal (z-score)” value [18] was -0.124. The “glycan array binding signal (z-score)” value [19] was -0.185, the “glycan array binding signal (z-score)” value [20] was -0.264 and the “glycan array binding signal (z-score)” value (GlcNAc(b1-4)GlcNAc) was -0.211. The “glycan array binding signal (z-score)” value [21] was 3.35, the “glycan array binding signal (z-score)” value [22] was 2.72 and the “glycan array binding signal (z-score)” value [23] was 3.81. For the same binder, the “glycan array binding signal (z-score)” value (Man(a1-3)[Man(a1-6)]Man) was 5.62, the “glycan array binding signal (z-score)” value [24] was 5.57 and the “glycan array binding signal (z-score)” value [25] was 5.35. For the same binder, the “glycan array binding signal (z-score)” value [26] was 5.15, the “glycan array binding signal (z-score)” value [27] was 8.3 and the “glycan array binding signal (z-score)” value [28] was 6.07. The “glycan array binding signal (z-score)” value (Neu5Ac(a2-3)Gal) was -0.214, the “glycan array binding signal (z-score)” value [29] was -0.218 and the “glycan array binding signal (z-score)” value [30] was -0.216. The “glycan array binding signal (z-score)” value [31] was -0.221, the “glycan array binding signal (z-score)” value [32] was -0.187 and the “glycan array binding signal (z-score)” value [33] was -0.211. The “glycan array binding signal (z-score)” value [34] was -0.179, the “glycan array binding signal (z-score)” value [35] was -0.215 and the “glycan array binding signal (z-score)” value [36] was 0.002. The “glycan array binding signal (z-score)” value [37] was 3.55, the “glycan array binding signal (z-score)” value [38] was -0.165 and the “glycan array binding signal (z-score)” value [39] was -0.107. For the same binder, the “glycan array binding signal (z-score)” value [40] was -0.222, the “glycan array binding signal (z-score)” value [41] was -0.177 and the “glycan array binding signal (z-score)” value (Neu5Ac(b2-6)GalNAc) was -0.213.
